{
  "source": "PubChem BioAssay (Tox21)",
  "note": "“And” between values parts separate entries of the source, which are not always exact repeats. Equal entries are not always repeated. Records with an inconclusive call do not appear. The source made the active and inactive calls. Calls come from the whole dose curve; as a rule, active = well fitted inhibition curve with a large enough effect in the repeat runs; inconclusive = weak or mixed curves; inactive = no such curve, though single readings can be large or run the other way. % is set by controls: 0 for no effect and ±100 for the full control effect; potency is the fitted concentration of half-maximal effect.",
  "data": [
    {"experiment": "qHTS assay to identify small molecule antagonists of the thyroid receptor (TR) signaling pathway (AID 743065); note: nearly all actives have a fitted effect of over 55% in size", "conditions": "GH3.TRE-Luc, T3-stimulated luciferase inhibition, 23.5 h; series mostly up to 70.3 µM; activity, negative = inhibition: at the top concentration", "method_in_brief": "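Antagonism measured as loss of luciferase signal in GH3 cells stably carrying a TRE-luciferase reporter, co-treated with compound and T3 (1 nM final) for 23.5 h at 37 C. Viability was read in the same well by CellTiter-Fluor.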", "values": [
      {"compound": "CC1(C)C[C@@H]1C(=O)N/C(=C\\CCCCSC[C@H](N)C(=O)O)C(=O)O", "Potency": "inactive"},
      {"compound": "Cc1cc(-c2ccc(N=Nc3ccc4c(S(=O)(=O)O)cc(S(=O)(=O)O)c(N)c4c3O)c(C)c2)ccc1N=Nc1ccc2c(S(=O)(=O)O)cc(S(=O)(=O)O)c(N)c2c1O", "Potency": "23.7 µM (active)"},
      {"compound": "Clc1nc(C(Cl)(Cl)Cl)c(Cl)c(Cl)c1Cl", "Potency": "17.2 µM (active)"},
      {"compound": "O=C1c2ccccc2C(=O)C1c1ccc(F)cc1", "activity, negative = inhibition": "6.69% (inactive)"},
      {"compound": "CC(=O)OCC(=O)[C@@]1(O)CC[C@H]2[C@@H]3C[C@H](C)C4=CC(=O)C=C[C@]4(C)[C@H]3[C@@H](O)C[C@@]21C", "activity, negative = inhibition": "8.11% (inactive)"},
      {"compound": "CC(C)c1ccc2sc3ccccc3c(=O)c2c1", "activity, negative = inhibition": "-16.4% (inactive)"},
      {"compound": "CC(=O)Oc1cc(C(F)(F)F)ccc1C(=O)O", "activity, negative = inhibition": "1.38% [at 32.5 µM] (inactive)"},
      {"compound": "N[C@H](C(=O)O)[C@@H]1CC(Cl)=NO1", "Potency": "2.98 µM (active)"},
      {"compound": "NCc1cccc(C2CCN(C(=O)c3ccc(C#Cc4ccccc4F)o3)CC2)c1", "Potency": "7.7 µM (active)"},
      {"compound": "CC1CCCCN1CCCOC(=O)c1ccccc1", "note": "(stereo not drawn)", "activity, negative = inhibition": "-10.3% (inactive)"},
      {"compound": "O=C1CCC(c2ccc(-n3ccnc3)cc2)=NN1", "activity, negative = inhibition": "4.41% (inactive)"},
      {"compound": "COc1cc(/C=C/C(=O)CC(=O)/C=C/c2ccc(O)c(OC)c2)ccc1O", "Potency": "23.7 µM (active) and 17.3 µM (active)"},
      {"compound": "CSCC[C@H](NC(=O)[C@H](Cc1ccc(OS(=O)(=O)O)cc1)NC(=O)[C@@H](N)CC(=O)O)C(=O)NCC(=O)N[C@@H](Cc1c[nH]c2ccccc12)C(=O)N[C@@H](CCSC)C(=O)N[C@@H](CC(=O)O)C(=O)N[C@@H](Cc1ccccc1)C(N)=O", "Potency": "inactive"},
      {"compound": "O=C1OC(=O)c2cc(-c3ccc4c(c3)C(=O)OC4=O)ccc21", "activity, negative = inhibition": "13% (inactive)"},
      {"compound": "CCOc1ccc([N+](=O)[O-])cc1", "Potency": "31.1 µM (active)"},
      {"compound": "C=N[C@@H](C(=O)N[C@@H]1C(=O)N2[C@@H]1SC(C)(C)[C@@H]2C(=O)O)c1ccccc1", "activity, negative = inhibition": "5.31% (inactive)"},
      {"compound": "CN(C)CCc1c[nH]c2ccc(Cn3cncn3)cc12", "activity, negative = inhibition": "1.97% (inactive)"},
      {"compound": "FC(F)(F)COCC(F)(F)F", "activity, negative = inhibition": "8.51% (inactive)"},
      {"compound": "CCCCCCCCCC[N+](C)(CCCCCCCCCC)CCC[Si](OC)(OC)OC", "Potency": "21.7 µM (active)"},
      {"compound": "N[C@@H](Cc1ccc(O)c(O)c1)C(=O)O", "activity, negative = inhibition": "9.65% (inactive)"},
      {"compound": "C[C@@H]1C[C@H]2[C@@H]3C[C@H](F)C4=CC(=O)C=C[C@]4(C)[C@@]3(Cl)[C@@H](O)C[C@]2(C)[C@H]1C(=O)COC(=O)C(C)(C)C", "activity, negative = inhibition": "0.107% (inactive)"},
      {"compound": "CC(Cc1ccc(O)c(O)c1)C(C)Cc1ccc(O)c(O)c1", "note": "(stereo not drawn)", "Potency": "7.7 µM (active)"},
      {"compound": "O=C1OC(O)C(C(Cl)Cl)=C1Cl", "note": "(stereo not drawn)", "Potency": "22.4 µM (active)"},
      {"compound": "NC(N)=NCCCCN=C(N)N", "activity, negative = inhibition": "11% (inactive)"},
      {"compound": "NC(=O)CC[C@@H]1NC(=O)[C@H](Cc2ccccc2)NC(=O)[C@H](Cc2ccc(O)cc2)NC(=O)[C@@H](N)CSSC[C@@H](C(=O)N2CCC[C@H]2C(=O)N[C@@H](CCCN=C(N)N)C(=O)NCC(N)=O)NC(=O)[C@H](CC(N)=O)NC1=O", "Potency": "inactive"},
      {"compound": "Cc1c(N)nc([C@H](CC(N)=O)NC[C@H](N)C(N)=O)nc1C(=O)N[C@H](C(=O)N[C@H](C)[C@@H](O)[C@H](C)C(=O)N[C@H](C(=O)NCCc1nc(-c2nc(C(=O)NCCCCN=C(N)N)cs2)cs1)[C@@H](C)O)[C@@H](O[C@@H]1O[C@@H](CO)[C@@H](O)[C@H](O)[C@@H]1O[C@H]1O[C@H](CO)[C@@H](O)[C@H](OC(N)=O)[C@@H]1O)c1cnc[nH]1", "Potency": "3.76 µM (active) and 841 nM (active)"},
      {"compound": "CC[C@@H](C(=O)[C@@H](C)[C@@H](O)[C@H](C)CCc1ccc(C)c(O)c1C(=O)O)[C@H]1O[C@](CC)([C@H]2CC[C@](O)(CC)[C@H](C)O2)C[C@@H]1C", "Potency": "1.33 µM (active)"},
      {"compound": "CCC(NC(C)C)C(O)c1ccc(O)c(O)c1", "note": "(stereo not drawn)", "activity, negative = inhibition": "-13.4% (inactive)"},
      {"compound": "CCCCCCOC(=O)c1cccnc1", "activity, negative = inhibition": "2.1% (inactive)"},
      {"compound": "CC(C)C[C@H](NC(=O)[C@@H](COC(C)(C)C)NC(=O)[C@H](Cc1ccc(O)cc1)NC(=O)[C@H](CO)NC(=O)[C@H](Cc1c[nH]c2ccccc12)NC(=O)[C@H](Cc1cnc[nH]1)NC(=O)[C@@H]1CCC(=O)N1)C(=O)N[C@@H](CCCN=C(N)N)C(=O)N1CCC[C@H]1C(=O)NNC(N)=O", "Potency": "inactive"},
      {"compound": "CC(=O)OCC1=C(C(=O)O)N2C(=O)[C@@H](NC(=O)Cc3ccccc3)[C@H]2SC1", "activity, negative = inhibition": "4.67% (inactive)"},
      {"compound": "NS(=O)(=O)c1cc(Cl)c(Cl)c(S(N)(=O)=O)c1", "activity, negative = inhibition": "6.33% [at 32.5 µM] (inactive)"},
      {"compound": "O=c1[nH]c(=O)n([C@H]2C[C@H](O)[C@@H](CO)O2)cc1/C=C/Br", "activity, negative = inhibition": "17.7% (inactive)"}
    ]}
  ]
}
